Results as given in PMC4336329 (PLoS ONE, 2015).
Out of some 310,000 compounds screened, about 14,000 (4.5%) showed an effect of 50% or more. Effects have a minus sign here. The entries come from a sample that favours strong results as a whole.

target: human ether-à-go-go-related gene (hERG) potassium channel (human, UniProt Q12809); test: primary screen, population patch clamp on CHO cells stably expressing hERG; higher = less effect of the substance
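Also: peak tail current of the secondary pulse compared with the same well before compound.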

human ether-à-go-go-related gene (hERG) potassium channel, sequence (Q12809 whole entry, looked up): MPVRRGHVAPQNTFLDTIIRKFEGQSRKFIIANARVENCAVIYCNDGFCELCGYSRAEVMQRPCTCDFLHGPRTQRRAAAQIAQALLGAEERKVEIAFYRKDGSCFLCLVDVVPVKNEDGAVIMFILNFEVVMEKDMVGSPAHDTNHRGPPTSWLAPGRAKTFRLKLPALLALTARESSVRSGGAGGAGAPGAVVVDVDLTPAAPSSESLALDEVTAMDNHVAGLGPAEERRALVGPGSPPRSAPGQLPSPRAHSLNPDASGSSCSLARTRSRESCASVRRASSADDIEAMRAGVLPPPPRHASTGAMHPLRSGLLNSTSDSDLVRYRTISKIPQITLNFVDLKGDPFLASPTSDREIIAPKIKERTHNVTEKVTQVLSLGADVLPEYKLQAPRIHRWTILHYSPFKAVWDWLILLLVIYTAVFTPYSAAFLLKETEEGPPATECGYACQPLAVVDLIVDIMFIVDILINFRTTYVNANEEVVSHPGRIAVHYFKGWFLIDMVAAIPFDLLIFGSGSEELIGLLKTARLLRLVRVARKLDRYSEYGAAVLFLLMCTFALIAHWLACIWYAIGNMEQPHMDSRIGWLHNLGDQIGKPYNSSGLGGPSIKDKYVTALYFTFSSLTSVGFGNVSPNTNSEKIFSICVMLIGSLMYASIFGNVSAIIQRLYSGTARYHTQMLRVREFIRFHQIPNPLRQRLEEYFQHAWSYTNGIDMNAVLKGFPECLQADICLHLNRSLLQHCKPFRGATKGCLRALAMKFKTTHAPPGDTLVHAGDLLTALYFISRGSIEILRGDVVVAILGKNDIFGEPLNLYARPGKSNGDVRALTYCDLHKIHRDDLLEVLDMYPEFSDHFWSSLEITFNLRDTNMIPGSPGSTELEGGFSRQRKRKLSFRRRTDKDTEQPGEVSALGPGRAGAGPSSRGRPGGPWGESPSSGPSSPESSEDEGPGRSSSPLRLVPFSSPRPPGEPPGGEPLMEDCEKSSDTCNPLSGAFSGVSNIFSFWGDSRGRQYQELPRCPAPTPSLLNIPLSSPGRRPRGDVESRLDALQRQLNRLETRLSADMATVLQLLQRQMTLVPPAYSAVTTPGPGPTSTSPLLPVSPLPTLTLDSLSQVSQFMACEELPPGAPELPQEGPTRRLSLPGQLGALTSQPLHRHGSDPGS

Compound | hERG current change (%, negative = inhibition) at 10uM [%]
CSc1ccc(S(=O)(=O)NCC(=O)OCC(=O)N2CCCC2=O)cc1[N+](=O)[O-] | -9.51
Cc1occc1C(=O)N1CCCC(Nc2ccc(F)cc2)C1 (centres unmarked) | -3.68
COc1ccccc1NS(=O)(=O)c1cc(NC(=O)C(C)(C)C)ccc1N1CCOCC1 | -36.4
C=CCOc1cccc(C2C(C(=O)c3cccs3)=C(O)C(=O)N2Cc2cccnc2)c1 (centres unmarked) | -1.2
Cc1ccc(SCC(=O)OCC(=O)NCc2cccs2)cc1 | 5.8
CCOC(=O)C1CCCc2c1[nH]c1c(C(=O)O)cccc21 (centres unmarked) | 13.3
CC(=O)Nc1cc2c(cc1Br)OCCO2 | 21.5
CC1(C)CC(N2CCN(Cc3ccccc3)CC2)=CC(=[N+]2CCCCC2)C1.[I-] | 7.04
CCOc1ccc2nc(N3CCC(C(=O)NCCCN4CCOCC4)CC3)sc2c1 | -17.7
COc1ccc2c(=O)c3c(=O)n(CCc4ccccc4)c(C(C)C)nc3oc2c1 | 5.79
CCCN(C(=O)c1c(-c2ccccc2)noc1C)c1c(N)n(Cc2ccccc2)c(=O)[nH]c1=O | 1.43
COc1ccc(N2CCN(C(=O)CCc3ccc(S(=O)(=O)NCC(C)C)cc3)CC2)cc1 | -57.1
COc1cc(NC(=O)CSc2nc(=O)n(CCCN3CCOCC3)c3c2CCC3)cc(OC)c1 | -34.9
CCOC(=O)COc1ccc(Oc2nc(C)cc(OC)n2)nn1 | -7.8
O=C(Nc1ccccc1N1CCCC1)c1ccc(N2CCCC2=O)cc1 | -22.1
COc1ccc(CCNC(=O)CSc2nc(=O)n3cccc(C)c3n2)cc1OC | 15.8
Cc1ccc(-c2cnn(-c3cccc([N+](=O)[O-])c3)c2N)cc1 | -24.1
C[C@]12CCC3C(CC[C@H]4CCCC[C@]34C)C1CC[C@@]2(O)CNCCO (some centres unmarked) | 15.6
COc1ccccc1C(=O)Nc1ccnn1C1CCN(CCCC2CCCC2)CC1 | -85.1
c1cc(C2CCN(Cc3nc(-c4ccc5c(c4)OCO5)no3)CC2)ccn1 | -19.7
CC(Oc1ccccc1F)c1nnc(SCC(=O)NCc2ccc3c(c2)OCO3)o1 (centres unmarked) | -32.1

Compound | hERG current change (%, negative = inhibition) at 10uM [%]
O=c1[nH]c2ccccc2cc1CN(Cc1cccnc1)S(=O)(=O)c1ccc(Cl)cc1 | -56.2
O=C(CCCCCn1c(=S)[nH]c2ccc(N3CCOCC3)cc2c1=O)NCc1ccccc1 | 12
O=[N+]([O-])c1ccccc1OCCCCN1CCCCC1 | -32.2
COc1ccc(CC(=O)NC(C)C2COc3ccccc3O2)cc1OC (centres unmarked) | -0.81
CC(=O)NCCC(=O)Nc1cc(S(=O)(=O)N2CCCCC2)ccc1Oc1cccc(C)c1 | -68
Cc1ccc(S(=O)(=O)c2ncccc2[N+](=O)[O-])cc1 | -64
Cc1cccn2c(=O)c3cc(C(=O)NC4CCCC4)c(=N)n(C4CCCC4)c3nc12 | -79.2
O=S(=O)(Nc1nc2ccccc2nc1NCc1ccco1)c1cccs1 | 4.13
Cc1ccc(NC(=O)CNC(=O)c2ccc3c(c2)OCO3)nc1 | 1.63
C=CCNc1nc(NCCN2CCOCC2)nc(OC)n1 | -4.89
O=C(O)C(=O)O.c1ccc(COc2ccc(OCCN3CCCCC3)cc2)cc1 | -70.2
O=C(c1sccc1-c1ccccc1)N1CCN(S(=O)(=O)c2ccccc2F)CC1 | -49.3
Cc1ccc(CN(CC(=O)NCC2CCCO2)S(=O)(=O)c2ccc(C)cc2)cc1 (centres unmarked) | -1.71
CCOc1ccc(C(CCc2ccccc2)NC(=O)c2ccccc2)cc1OCC (centres unmarked) | -19.1
CCOC(=O)C(C)Sc1nc2ccccc2c(=O)n1CC (centres unmarked) | -22.4
O=C(O)CCC(=O)NNC(=O)c1cccc(Br)c1 | -0.791
CCN(C(=O)C1CCN(c2nc(-c3ccc(OC)cc3)no2)CC1)c1ccccc1 | -24.7
C=CCn1nnnc1SCC(=O)Nc1cccc(C(F)(F)F)c1 | 9.66
Cc1ccc(S(=O)(=O)N(C)CCCC(=O)NCc2ccc3c(c2)OCO3)cc1 | -23.5
O=C(CN1CCN(C(=O)c2ccco2)CC1)Nc1cc(C(F)(F)F)ccc1Cl | -63.6
COc1ccc(CC(=O)NCCS(=O)(=O)N2CCN(c3ccccc3)CC2)cc1 | 12.7

Compound | hERG current change (%, negative = inhibition) at 10uM [%]
CC1CCCCN1C(=O)COC(=O)C1CCN(S(=O)(=O)c2c(Cl)cccc2Cl)CC1 (centres unmarked) | -56.4
O=C(Nc1ccc(Cl)c(C(F)(F)F)c1)NC1CC2CCCC(C1)N2C1CC1 (centres unmarked) | -10.1
O=C(O)CCC1(c2ccccc2)NC(=O)NC1=O (centres unmarked) | 2.53
CCN(CC)CCNC(=O)c1ccccc1N | -5.76
COc1ccc(NC(=O)CSC2=NC(=O)CC(C)=N2)cc1 | 15.1
COc1ccc(C[C@H]2CN3C(=NC[C@@H]3Cc3ccc(O)cc3)N2CCNC(=O)c2ccc(C)c(Br)c2)cc1 | -74.3
Cc1cnc(=O)[nH]c1SCc1cccc([N+](=O)[O-])c1 | 2.35
COc1cc(C(=O)NCCc2cn3ccc(C)cc3n2)cc(OC)c1OC | -27
CCCCn1c(C)c(C(=O)OCC)c2c(CN3CCCC3)c(O)ccc21 | -72
CC(OC(=O)/C=C/c1ccc2ccccc2n1)C(=O)Nc1ccc(S(N)(=O)=O)cc1 (centres unmarked) | 19.1
CCOC(=O)C1CCN(C(=O)CNC(=O)Cn2c(C)cc3ccccc3c2=O)CC1 | 6.61
CCC1CCCCN1CCCNC(=O)c1cn(C)c2ccc(S(=O)(=O)N3CCOCC3)cc2c1=O (centres unmarked) | 21.3
CCNS(=O)(=O)c1ccc(CCC(=O)N2CCN(c3ccccc3)CC2)cc1 | -16.8
COc1ccccc1-c1sc2cc3c(cc2c1C#Cc1ccccn1)OCO3 | 8.78
NC(=O)C1CCN(CC(O)CSc2ccccc2)CC1 (centres unmarked) | -0.00192
Cn1c(=O)n(CCOc2ccc(Cl)cc2Cl)c2ccccc21 | -2.26
COc1ccc2[n-]c(S(=O)Cc3ncc(C)c(OC)c3C)nc2c1.COc1ccc2[n-]c(S(=O)Cc3ncc(C)c(OC)c3C)nc2c1.[Mg+2] (centres unmarked) [49665950] | 16.3
N#CCCn1c(=S)[nH]c2ccccc21 | 12.9
O=C(Nc1ccc(CN2CCCCC2)cc1)c1ccc(Br)o1 | -33
C=CCn1c(NC(=O)c2ccc(C)cc2)nc2ccccc21 | 6.35
CCN(CC)CCCn1c2c(c(SCC(=O)Nc3nccs3)nc1=O)CCC2 | -32

Compound | hERG current change (%, negative = inhibition) at 10uM [%]
COCCn1c(SCC(=O)N(C)c2c(N)n(Cc3ccccc3)c(=O)[nH]c2=O)nnc1-c1cccc(C)c1 | 24.7
Cc1cccc(Cn2c(N3CCN(C)CC3)nc3c2c(=O)n(C)c(=O)n3C)c1 | -49
COc1ccc(OCCSc2ncc(CO)n2C)cc1 | 12.4
O=C(/C=C/c1ccc(Cl)cc1)N(Cc1cccs1)C1CCS(=O)(=O)C1 (centres unmarked) | -72.8
COc1ccc(OC)c(-c2csc(N(Cc3ccco3)C(=O)c3ccco3)n2)c1 | 7.74
CN(c1ccccc1)S(=O)(=O)c1cccc(C(=O)NCc2ccccc2)c1 | -18.3
CC(=O)N1CCN(c2ccccc2NC(=O)COc2ccc(Cl)cc2Cl)CC1 | -22.3
O=[N+]([O-])c1cc(-c2nnc(Nc3ccccc3)c3ccccc23)ccc1N1CCOCC1 | -26.3
COc1ccccc1CN1Cc2cccc3c2[C@@H](CC1=O)[C@H](O)[C@H](O)C3 | 4.43
CC(=O)OCCNC(=O)c1cc2ccccc2oc1=O | 9.06
CCOc1ccc(C(=O)C2CCN(C(=O)c3ccc([N+](=O)[O-])cc3)CC2)cc1 | -79.9
O=C(NCCc1ccco1)C(=O)NCC1OCCCN1S(=O)(=O)c1cc(F)ccc1F (centres unmarked) | -8.36
Cc1nonc1OCCNCCNc1ccc([N+](=O)[O-])c2cccnc12 | -52.2
Cc1ccc2cc(CN(CCCN(C)C)C(=O)NCc3ccccc3)c(=O)[nH]c2c1C | -34.1
Cc1cccn2c(=O)c(C=O)c(N3CCN(C)CC3)nc12 | -0.442
Cc1cccc(N(Cc2cc3cc(C)ccc3[nH]c2=O)C(=O)c2cccs2)c1 | 5.95
O=C(c1ccc([N+](=O)[O-])cc1)N1CCN(c2cccc3[nH]ccc23)CC1 | -72.7
COC(=O)C1=C(c2ccccc2)C[C@@H]2CC[C@H]1N2C(=O)NCCCOC(C)C | 0.331
CCN(Cc1ccncc1)Cc1ccc(OC)cc1OC.O=C(O)C(=O)O | -51.4
C/C(=N\NC(=O)c1nnn(-c2nonc2N)c1CSc1ccccc1)c1ccc2c(c1)OCO2 | 17.5
